Source: PubChem BioAssay (National Center for Advancing Translational Sciences (NCATS))
USP1-UAF1 inh: inhibitors of human USP1/UAF1 deubiquitinase; O94782; recombinant USP1/UAF1, Ub-Rhodamine cleavage fluorescence; Potency, µM (doses to about 57.1 µM), without a hit: top-dose activity change, negative = inhibition, usual class: inhibitors; 390,000 tested, 0.23% active; AID 743255; further: on the % scale 0 is the no-effect control and ±100 the full control effect; nearly all actives have a fitted effect of over 60% in size
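High-throughput fluorogenic screen: 1nM USP1/UAF1 complex, Ub-Rho substrate 150nM final, 50mM HEPES pH 7.8 with 0.5mM EDTA, 0.1 mg/ml BSA, 1mM TCEP and 0.01% Tween-20.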
EPAC2 agonist: EPAC2 (human) agonism; AID 720711; Q8WZA2; EPAC2 activation, biochemical qHTS; response scale: 100% = 6.5 mM cAMP response; Potency, µM (doses to about 154 µM), for inactives: at the highest dose activation, most hits filed as activators; 360,000 tested, 0.079% active; further: nearly all actives have a fitted effect of over 50% in size
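qHTS, titration series. 100 nM EPAC2 / 250 nM Rap1B-BODIPY-GDP / 50 uM GDP; RT; ex 480/em 540 nm, 5-min reads to 30 min. Norm. to 6.5 mM cAMP = activation.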
EPAC1 antag: EPAC1 (human) antagonism; Potency, µM (top dose mostly 115 µM), for the others: at the top dose activity change, negative = inhibition, actives largely listed as inhibitors; EPAC1 GEF assay, Rap1b-BODIPY-GDP exchange fluorescence; O95398; 360,000 tested, 0.14% active; AID 720709;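 further: plate controls were vehicle for no effect and positive control for full effect; nearly all actives have a fitted effect of over 50% in size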
EPAC2 antag: antagonists of human EPAC2; Q8WZA2; EPAC2 GEF exchange of Rap1B-BODIPY-GDP, fluorescence; Potency, µM (titrated, usually from 114 µM), without a hit: top-dose activity, negative = inhibition, usual class: inhibitors; 360,000 tested, 0.18% active; further: on the % scale 0 is the no-effect control and ±100 the full control effect; nearly all actives have a fitted effect of over 45% in size
EPAC1 agonist: EPAC1 (human) agonism. O95398. EPAC1 agonist qHTS, biochemical assay; response scale: 100% = response to 6.5 mM cAMP. Potency, µM (series often up to 154 µM), without a hit: top-dose activation, usual class: activators. 360,000 tested, 0.073% active; further: nearly all actives have a fitted effect of over 60% in size
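EPAC1 100 nM, Rap1B–BODIPY-GDP 250 nM, unlabeled GDP 50 uM; compound titration; 5 min RT; kinetic read ex480/em540 at 5-min intervals ×30 min; data normalized to 6.5 mM cAMP agonist control.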
VDR inhibitor: inhibitors of human vitamin D receptor; VDR-SRC2-3 peptide fluorescence polarization, 2 h; Potency, µM, inactives show max response, negative = inhibition, usual class: inhibitors; 400,000 tested, 0.93% active; further: on the % scale 0 is the no-effect control and ±100 the full control effect
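Inhibition of the VDR/SRC2-3 peptide interaction is quantified by fluorescence polarization. Compounds (23 nl, pintool) incubate with the reagents for 2 hours at ambient room temperature.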
VDR confirm: inhibits human vitamin D receptor, primary hit validation. shares compounds with VDR inhibitor. VDR-coactivator inhibition assay, qHTS confirmation. Potency, µM, usual class: inhibitors. 840 tested, 89% active
VDR FP: blocks human VDR-coactivator binding in fluorescein assay; shares compounds with VDR inhibitor; VDR-coactivator binding, fluorescein fluorescence polarization; Potency, µM (titrated, usually from 57.1 µM), for the others: top-dose activity change, negative = inhibition, hits mostly inhibitors; 840 tested, 48% active
VDR bla: VDR (human) inhibition, cell-based beta-lactamase validation; 840 tested, 23% active; Potency, µM (doses to about 46.1 µM), without a hit: at the highest dose activity change, negative = inhibition, hits mostly inhibitors; VDR beta-lactamase reporter cells, FRET ratio; cells co-treated with VDR agonist LG190178; AID 602202; shares compounds with VDR inhibitor; further: on the % scale 0 is the no-effect control and ±100 the full control effect
VDR cytotox: counter-screen for vitamin D receptor inhibitors: cytotoxicity; shares compounds with VDR inhibitor; cytotoxicity counter-screen, cell viability, qHTS; Potency, µM (doses to about 48.3 µM), for the others: at the highest dose activity change, negative = cytotoxicity, hits mostly cytotoxic; 840 tested, 18% active;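 further: plate controls were DMSO for no effect and high-concentration cycloheximide for full effect; nearly all actives have a fitted effect of over 75% in size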
An asterisk follows results filed as active; ? = inconclusive; . = no result given. Most compounds without a hit are left out; they make up all but 1.2% or so of the library. The call rests on the fitted dose curve; in most records, active means well fitted curve in the direction sought with a large enough effect; inconclusive means small, poorly fitted or top-dose-only effect, or another doubt; inactive means no such curve, though single readings can be large; an effect the other way counts as inactive or inconclusive. Potency means the concentration at half of the fitted maximal effect.

SMILES	USP1-UAF1 inh	EPAC2 agonist	EPAC1 antag	EPAC2 antag	EPAC1 agonist	VDR inhibitor	VDR confirm	VDR FP	VDR bla	VDR cytotox
Nc1nc(Sc2ccc([N+](=O)[O-])c3nonc23)c2[nH]cnc2n1	-7.1%	-2.6%	-9.6%	-10.9%	?	14.1µM*	3.36*	?	?	11.2µM*
CN(C)c1ccc(C=C2C(=O)NC(=S)NC2=O)cc1[N+](=O)[O-]	-25.7%	5.9%	-19.2%	-3.1%	3.5%	22.4µM*	13.4*	10µM*	28.2%	-7.6%
COc1cc(OC)c(/C=C2\C(=O)Nc3ccccc32)c(OC)c1	11.2%	-0.9%	-20.3%	?	-40.0%	-9.6%	.	.	.	.
CN(C)c1ccc(C=C2C(=O)NC(=O)NC2=O)cc1[N+](=O)[O-]	-1.5%	1.0%	-18.6%	-9.8%	11.7%	-27.6%	.	.	.	.
Cc1ccc(OP2(=O)Nc3cc(C)c(C)cc3S2)cc1 (stereo not given)	-2.8%	2.8%	-5.1%	-4.3%	0.1%	7.94µM*	6.7*	?	7.0%	-12.4%
COc1ccc(C(=O)/C=C2/C(=O)Nc3ccccc32)c(OC)c1	-17.4%	1.0%	-5.7%	8.4%	-5.1%	35.5µM*	21.2*	?	?	12.6µM*
CCC12CN3CC(CC)(CN(C1)C3c1ccccn1)C2=O (stereo not given)	?	.	.	.	.	12.2%	.	.	.	.
Cc1ccc2c(c1)NP(=S)(Oc1ccccc1)N2 (stereo not given)	-13.0%	18.9%	-9.2%	18.6%	3.1%	-12.1%	.	.	.	.
